a7 integrin act: integrin-mediated muscular dystrophy alleviation activation; alpha7betagal myoblasts, beta-gal FDG fluorescence, 48 h; Potency, µM (titrated, usually from 38.3 µM), for the others: top-dose activation, hits mostly activators; actives 0.064% (n = 350,000);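 note: 100% = response of the positive control SU9516; nearly all actives have a fitted effect of over 60% in size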
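Alpha7betagal+/- myoblasts (passage 13) were plated 16-24 hr, then exposed to compounds (1:260 dilution of DMSO stock) for 48 hours at 37C. After MPER lysis, β-galactosidase reporter activity was read as FDG fluorescence (ex 480/em 540) after 30 minutes.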
GLP-1R inv ag: GLP-1 receptor (human) inverse agonism. P43220. AID 624417. actives 1.6% (n = 410,000). Potency, µM (top dose mostly 38.3 µM), for the others: top-dose activity change, negative = inhibition, usual class: inhibitors. HEK293 GLP-1R CRE-luciferase, luminescence, 24 h; GLP-1R form is constitutively active; note: % is set by controls: 0 for no effect and ±100 for the full control effect; nearly all actives have a fitted effect of over 55% in size
Target sequence (P43220 whole entry, looked up): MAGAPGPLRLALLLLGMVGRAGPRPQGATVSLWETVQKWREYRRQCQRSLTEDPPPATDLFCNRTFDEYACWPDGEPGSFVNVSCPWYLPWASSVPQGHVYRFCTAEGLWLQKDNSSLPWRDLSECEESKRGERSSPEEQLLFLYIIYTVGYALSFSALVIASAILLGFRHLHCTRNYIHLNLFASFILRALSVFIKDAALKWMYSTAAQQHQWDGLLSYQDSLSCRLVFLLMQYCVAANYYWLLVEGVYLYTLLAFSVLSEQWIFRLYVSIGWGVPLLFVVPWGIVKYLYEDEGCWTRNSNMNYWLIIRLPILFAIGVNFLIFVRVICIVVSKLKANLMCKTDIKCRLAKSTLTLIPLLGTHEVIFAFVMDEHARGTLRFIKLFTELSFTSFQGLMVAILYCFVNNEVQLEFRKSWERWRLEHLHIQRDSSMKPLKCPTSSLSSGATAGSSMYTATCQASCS
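qHTS in 1536-well format: reporter HEK293 cells expressing constitutive GLP-1R activity in DMEM + 10% Nu serum, 24 hr with compounds at 37 deg C, luminescence read after 12 min with detection reagent.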
BRCA1 expr act: activators of BRCA1 expression; MCF7-BRCA1-FFLuc reporter, luminescence, 48 h; response scale: scaled: vehicle 0%, 10 µM genistein 100%; actives 1.1% (n = 380,000); Potency, µM (highest dose often 46.1 µM), for inactives: at the highest dose activation, most hits filed as activators; note: nearly all actives have a fitted effect of over 80% in size
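Luminescence from a BRCA1-driven firefly luciferase in MCF7 cells was read after 48 h compound exposure at 37 C. Data normalized against DMSO and a 10microM genistein activation control, then curve-fitted across the titration.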
GLP1R cytotox: cytotoxicity in counter-screen for GLP-1R inverse agonists; HEK293 cAMP-luciferase reporter cells, luminescence, 24 h; Potency, µM (top dose mostly 38.3 µM), inactives show at the top dose activity change, negative = inhibition, most hits filed as inhibitors; actives 0.13% (n = 410,000); AID 624418;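 note: loss of luciferase light is scored as toxicity; % is set by controls: 0 for no effect and ±100 for the full control effect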
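1536-well qHTS counterscreen of the MLSMR; 200 cells/uL, 12 h pre-incubation, 23 nL cpd, 24 h at 37 deg C 5% CO2, luciferase detection reagent, 12 min RT, luminescence. Inhibition = undesired.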
GLP1R ag: activates the human GLP-1 receptor | HEK293 GLP-1R CRE-luciferase, luminescence, 4-6 h; cells express a hypersensitive GLP-1R form | Potency, µM (series often up to 45.6 µM), for the others: at the highest dose activation, most hits filed as activators | actives 0.007% (n = 380,000) | AID 624172; note: % of control where 0% means no effect
The depositor's hits bear a star; ? = inconclusive; · = no result shown; [ ] = another dose, or the depositor's remark. Sampled rows, rich in hits. Any-hit rate of the full collection: about 2.7%. Calls come from the whole dose curve; as a rule, active = well fitted curve in the direction sought with a large enough effect; inconclusive = small, poorly fitted or top-dose-only effect, or another doubt; inactive = no such curve, though single readings can be large; an effect the other way counts as inactive or inconclusive. Potency is the fitted concentration of half-maximal effect.

SMILES	a7 integrin act	GLP-1R inv ag	BRCA1 expr act	GLP1R cytotox	GLP1R ag
COc1ccccc1NC(=O)C1=C(C)Nc2nc(-c3ccco3)nn2C1c1ccccc1F (stereo not given)	·	-3%	·	-1%	·
O=C(CC(O)(CC(=O)OCc1ccccc1)C(=O)OCc1ccccc1)OCc1ccccc1	9%	8.9µM*	-22%	-1%	9%
O=C(CSc1nccn1-c1cccc(Cl)c1)Nc1cccc(C(F)(F)F)c1	·	?	·	-7%	·
CCOC(=O)C1=CN(Cc2cccc(F)c2)S(=O)(=O)NC1c1ccc(Br)cc1F (stereo not given)	12%	10µM*	-29%	1%	1%
CC(=O)Nc1ccc(NC(=O)c2nc(SCc3ccccc3F)ncc2Cl)cc1	·	·	-5%	·	·
CCOc1ccc(CN2CCC(C(=O)Nc3cccc(-c4ccn[nH]4)c3)CC2)cc1Cl	-63%	10µM*	5%	?	-1%
CCC1=C[C@@H]2CN(C1)Cc1c([nH]c3ccccc13)[C@@](C(=O)OC)(c1cc3c(cc1OC)N(C)[C@@H]1[C@@](O)(C(=O)OC)[C@H](OC(C)=O)[C@]4(CC)C=CCN5CC[C@]31[C@@H]54)C2	·	·	·	·	0%
COc1ccc(CNC(=O)Cn2ncc3c(=O)oc4ccccc4c32)c(OC)c1	·	0%	0%	-4%	0%
O=C(Nc1ccccc1C(=O)O)c1ccc(Br)o1	17%	35%	14µM*	14%	-3%
Nc1nc2[nH]c(=S)[nH]c2c(=O)[nH]1	·	·	-11%	·	·
COc1ccc(C2NCCc3c2[nH]c2ccccc32)cc1CN1CCc2cc(OC)c(OC)cc2C1C (stereo not given)	-58%	8.9µM*	-43%	?	10%
COc1ccc(/C=C2\CCC(C3CCCC3)C2=O)cc1 (stereo not given)	2%	19%	?	1%	?
Cc1ccc(-c2nc(CNC(=O)Nc3ccccc3)c(C)o2)cc1	·	-25%	·	-1%	·
Cc1ccc(C(=O)c2coc3c2C(=O)C(=O)c2ccccc2-3)cc1	-64%	0%	18µM*	?	-8%
c1ccc2sc(Sc3ncnc4sccc34)nc2c1	-60%	?	-53%	-27%	6%
CC(NC(=O)c1cc(COc2ccc(-n3cncn3)cc2)on1)c1ccc(F)cc1 (stereo not given)	8%	-17%	13µM*	-18%	-2%
COCCCNC(=O)CCCN1C(=O)CCn2nc(-c3cn(C)c4ccccc34)cc21	·	8%	·	-15%	·
COC(=O)c1[nH]c2cc(C)ccc2c1NC(=O)CN1CCN(c2ccccc2OC)CC1	-35%	3.2µM*	-68%	-18%	-2%
Cc1cc(C)n(-c2nc3cc(Cl)c(Cl)cc3nc2Nc2ccc(F)cc2C)n1	·	-1%	·	-2%	·
Cc1ccc(NC(=O)C(c2ccccc2)N(C)C)cc1Cl (stereo not given)	4%	5µM*	8%	-10%	4%
O=C(NC(=S)Nc1ccccc1Br)c1ccco1	18%	?	13µM*	?	16%
O=C(Cn1cc(S(=O)(=O)Cc2ccc(F)cc2)c2ccccc21)NCc1ccccc1	·	-9%	·	8%	·
Cc1ccc(-c2nc(C(=O)NCc3ccccc3Cl)c3n2CCCCC3)cc1	·	?	-49%	1%	4%
Cc1nc(N2C(=O)c3oc4ccccc4c(=O)c3C2c2cccc(OCCC(C)C)c2)sc1C (stereo not given)	·	4%	·	-1%	·
O=C1NC2CCCCN2C12CCN(CCCN1c3ccccc3CCc3ccc(Cl)cc31)CC2 (stereo not given)	·	·	·	·	0%
SMILES	a7 integrin act	GLP-1R inv ag	BRCA1 expr act	GLP1R cytotox	GLP1R ag
O=C(NCc1ccccn1)c1cc(Cl)ccc1OCc1ccccc1	13%	3.5µM*	-34%	1%	4%
O=C(Nc1ccccc1O)c1ccc(NC(=O)C2CC2)cc1	3%	86%	1.8µM*	-19%	1%
CC(Sc1ccc2c(c1)OCCO2)C(=O)Nc1ccc2c(c1)OCO2 (stereo not given)	0%	-7%	5%	-21%	1%
COc1ccc(OC)c(CNC(=O)CN2CC(C)Sc3ccccc32)c1 (stereo not given)	·	-20%	-18%	-2%	-6%
Oc1ccc(COCc2ccccc2)c2cccnc12	-35%	10µM*	-60%	7%	0%
CN(C(=S)NC(=O)/C=C/c1ccc(F)cc1)C1CCCCC1	5%	6%	-7%	-6%	10%
O=C(NCCn1cc(SCc2ccc(C(F)(F)F)cc2)c2ccccc21)c1cccs1	·	11µM*	-15%	-8%	-5%
O=C(/C=C/c1cccc2ccccc12)NCCC1=CCCCC1	0%	0%	11µM*	-1%	-1%
COc1ccccc1C(=O)NC(=O)Nc1ccc(-c2cc(C(F)(F)F)nn2-c2ccccc2)cc1	·	-2%	·	-5%	·
CCCOc1ccc(NC(=O)CC2C(=O)N(CC)C(=S)N2Cc2cccs2)cc1 (stereo not given)	7%	10µM*	-23%	-28%	0%
Cc1ccc(NC(=O)C2CCCN(S(=O)(=O)c3cn(C(C)C)cn3)C2)c(C)c1 (stereo not given)	·	10%	3%	-8%	·
CCCCCCCCNc1ccc(/C=C/c2ccnc3ccccc23)cc1	·	·	-2%	·	·
CCOc1ccc(OCc2cccc(C(=O)Nc3ccc(CN4CCCCC4)cc3)c2)cc1	-60%	4.5µM*	?	?	-16%
COc1ccc(N2CCC(CNC(=O)Nc3ccc(C)c(C)c3)C2)cc1 (stereo not given)	13%	6.3µM*	-9%	3%	-1%
Cc1cccc(-c2nnc(-c3ccc(N)cc3)o2)c1	8%	47%	?	-6%	-3%
CCc1ccc(NC(=S)NC(=O)CC(C)C)cc1	8%	?	6.3µM*	?	26%
O=C(Nc1ccnn1C1CCN(CCCC2CCCC2)CC1)c1ccccc1Cl	-39%	10µM*	-55%	-22%	5%
COc1cccc(-c2cc(NC=O)c3ncc(-c4ccc(OC)c(OC)c4)n3c2)c1	·	?	-64%	-26%	?
O=C(CSc1nc(-c2ccccc2)no1)N1CCN(c2ccc(F)cc2)CC1	·	7%	·	-2%	·
CC1CCc2nc(NC(=O)Cc3cccs3)sc2C1 (stereo not given)	6%	?	5.6µM*	-5%	22%
O=C(NC1CCCC1)C1CCCN1C(=O)Nc1ccccc1 (stereo not given)	10%	11%	3%	-10%	3%
CCN=c1scc(-c2ccco2)n1/N=C/c1ccc(OC)c(O)c1	-12%	17%	6.3µM*	-20%	7%
c1ccc(-n2cc(CN3CCCC3)c(-c3ccc4c(c3)OCO4)n2)cc1	1%	?	0%	-6%	-1%
O=C(CCNS(=O)(=O)c1ccc(Cl)cc1)NCCc1ccccc1	2%	-9%	-3%	-2%	6%
Cc1ccc(NC(=O)N2CCN(c3nnc(C)c4c(C)n(-c5ccc(Cl)cc5)nc34)CC2)c(C)c1	·	-6%	·	-1%	·
